Source: the OligoGym collection

target: CMPK2; test: pooled miR-30 sensor sort-seq; sequence = guide strand; conditions: shRNA
Further: reference of the scale not given here.

Row | Sequence | sensor-assay potency score (higher = more potent)
1 | TTTGACGAAACACACTGTTGGC | -0.342
2 | TGGTAGGACATTTCTACCTTTT | -1.68
3 | TCAAGTTCTGCTTCTTCCCTGG | 0.42
4 | TCCTTCGATGGCAACAACCTGG | -1.1
5 | TTTCAAACAACATCTAATCTAG | -0.108
6 | TTGACGAAACACACTGTTGGCC | -0.221
7 | TTTTGGGCACTGGTCGACCAGG | -1.61
8 | TTCTTCCCTGGTCTTCTCCATG | -1.63
9 | TGACTTTAAGAGGACAGCCTTA | -1.08
10 | TAATACCGTCTGCAGGACCTTT | -1.41
11 | TACCTGTCTACAATCACAGGAG | 0.285
12 | TTCATCATCAAAGATCTTCCTC | 0.515

target: CMYA5; test: as above; conditions: shRNA

Row | Sequence | sensor-assay potency score (higher = more potent)
13 | TACTTCTTGATCATCTTGTGGC | 0.514
14 | TGAATCAATGACATCTTCCTTG | 0.597
15 | TTAACATCTGGTCACTTCTTGC | -0.814
16 | TTACTTCTTGATCATCTTGTGG | -0.871
17 | TTCACTTTCTTCCTGATCGATT | -0.264
18 | TTTCTAACACTAGATTTCCTTC | -0.717
19 | TTCGATAGCTCTGACTCTCTGA | 0.415
20 | TATGACTTCTCTTTCTCCGTGG | 0.895
